Inconclusive results are not listed. Active and inactive are the calls of the source. Unless noted, calls follow the shape of the dose curve; as a rule, active = well fitted curve in the direction sought with a large enough effect; inconclusive = small, poorly fitted or top-dose-only effect, or another doubt; inactive = no such curve, though single readings can be large; an effect the other way counts as inactive or inconclusive.
Legend:
[1] = Primary qHTS for small molecule stabilizers of the endoplasmic reticulum resident proteome: Secreted ER Calcium Modulated Protein (SERCaMP) assay (AID 1508630); also: % is scaled to controls: 0 for no effect and ±100 for the full control effect
Outline: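 The SH-SY5Y reporter protocol was run at 3 concentrations up to 38.3 uM (primary) or 11 concentrations (follow-up): 16 h compound, 100 nM thapsigargin for 4 h, then extracellular luciferase luminescence.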

[2] = Confirmatory qHTS for small molecule stabilizers of the endoplasmic reticulum resident proteome: Secreted ER Calcium Modulated Protein (SERCaMP) assay (AID 1508628); also: % is scaled to controls: 0 for no effect and ±100 for the full control effect; nearly all actives have a fitted effect of over 40% in size
Outline: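 Reporter secretion upon ER calcium depletion (100 nM thapsigargin, 4 h, 37C) is measured as medium luminescence with coelenterazine, after 16 h compound pretreatment of SH-SY5Y-GLuc-SERCaMP cells; primary at three concentrations up to 38.3 uM, follow-up at 11 (up to 76.6 uM).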

[3] = Cell Viability qHTS for small molecule stabilizers of the endoplasmic reticulum resident proteome (AID 1508629); conditions: cell viability counter-screen, 100 nM thapsigargin for final 4 h;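 also: human SH-SY5Y neuroblastoma cells carrying the GLuc-SERCaMP reporter; compound exposure about 46 h in total before the viability read; % is scaled to controls: 0 for no effect and ±100 for the full control effect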
[4] = molecular target: Calcium and integrin-binding protein 1 (Homo sapiens) (UniProt Q99828); test: Primary qHTS for Identification of Calcium Integrin Binding Protein 1 (CIB1) Competitor (AID 1508620);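 also: GST tagged CIB1 binding a fluorescein labelled alphaIIb integrin peptide tracer; top concentration of the series differs between compounds; % is scaled to controls: 0 for no effect and ±100 for the full control effect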
Outline: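 Fluorescence polarization competition: CIB1-GST (1 uM final) preincubated with compound 15 min at room temperature, then FITC-labeled alphaIIb peptide (100 nM final) added for another 15 min. Polarization read at Ex 480/Em 540.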

[5] = system: HIV-1 nucleocapsid protein NCp7 (binding to TG oligonucleotide); test: HIV Nucleocapsid (AID 346; call rule not given here;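 also: potency is read from the fitted curve at half-maximal effect; potency is for inhibitors that block NC binding and lower polarization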); conditions: HIV-1 NC / fluorescein-TGTGTGTG probe, fluorescence polarization
Outline: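 HIV-1 NC (100 nM) binding to fluorescein-labelled ssDNA TG4xF (10 nM) in Hepes pH 7.5, 250mM NaCl, 1uM ZnCl2, TCEP and 2-mercaptoethanol; compounds pin-transferred, 1 hr room temperature, fluorescence polarization read on CCD imager.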

[6] = molecular target: Lysosomal acid glucosylceramidase (Homo sapiens) (UniProt P04062); test: Glucocerebrosidase-p2 (AID 348; in the data active = potency below about 10 µM; also: potency is read from the fitted curve at half-maximal effect); conditions: purified GBA, blue fluorogenic substrate, 40 min
Outline: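 Normal human glucocerebrosidase (0.2 nM) with blue fluorogenic substrate (80 uM final) in citrate/phosphate pH 5.9 with 10mM sodium taurocholate, 0.01% tween-20; 40 min RT, NaOH/glycine stop; fluorescence Ex 365/Em 440; AC50 from a titration from 0.6 nM upwards.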

[7] = AP1 Signaling Pathway (AID 357; active = well fitted curve in either direction with a large enough effect, not every such curve was filed as active;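 also: ME-180 reporter cells stimulated with EGF at its EC50 level; % is scaled to controls: 0 for no effect and ±100 for the full control effect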)
Outline: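 Modulation of EGF-driven AP-1 transcription was assessed with a beta-lactamase reporter in ME-180 cells. Compound and EC50 EGF were co-incubated 5 hours at 37 °C before 2.5-hour CCF4 loading at room temperature and dual-emission reading.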

[8] = molecular target: Cytochrome P450 1A2 (Homo sapiens) (UniProt P05177); test: p450-cyp1a2 (AID 410; calls by dose curve;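 also: -100% = full effect of reference inhibitor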)
Outline: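 Luminescent demethylation readout: Luciferin-ME (100uM, equal to Km) turned over by 20nM CYP1A2 for 60 min at room temperature after NADPH regeneration addition, following 10 min compound preincubation. Normalization used 57 uM furafylline as full inhibition.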

[9] = Stat Signaling Pathway (AID 446; active = well fitted curve in either direction with a large enough effect, not every such curve was filed as active)
Outline: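 FRET read-out (405 nm excitation, 460/530 nm emission) of a beta-lactamase reporter under a STAT-inducible element in ME-180 cervical carcinoma cells. Cells with compound receive 40 pM IL-6 for 5 h. Values are normalised to AC90 stimulation and AC90 JAK-inhibitor controls.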

[10] = molecular target: Glucocorticoid receptor (Homo sapiens) (UniProt P04150); test: GR-EFC Redistribution (AID 451; calls by dose curve; also: potency is read from the fitted curve at half-maximal effect); conditions: CHO-K1 GR-EFC translocation, beta-gal luminescence, 2 h
Outline: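 CHO-K1 cells stably expressing nuclear-localized β-gal enzyme acceptor and GR fused C-terminally to the enzyme donor fragment; ligand-driven nuclear translocation restores β-gal by complementation. Compounds titrated up to 46 uM final, 2 h at 37 °C; luminescence read.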

[11] = molecular target: Mitogen-activated protein kinase 10 (Mus musculus) (UniProt Q61831); test: JNK3 AlphaScreen Assay (AID 530; active = well fitted curve in either direction with a large enough effect, not every such curve was filed as active)
Outline: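 Phosphorylation of biotinylated GST-cJun(1-79) at Ser73 is measured by AlphaScreen proximity luminescence. Enzyme is JNK3 in HepG2 lysates activated with interleukin-1beta and tumor necrosis factor alpha; ATP is 10 uM final.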

[12] = molecular target: 3',5'-cyclic-AMP phosphodiesterase 4B (Homo sapiens) (UniProt Q07343); test: qHTS Assay for Inhibitors of PDE-IV (AID 607; active = well fitted activation curve with a large enough effect in the main read-out, with a control signal flat, not every such curve was filed as active; also: % of control where 0% means no effect)
Outline: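 Cell-based read-out of cAMP via a modified cyclic nucleotide-gated channel and membrane potential dye (535/590 nm) in HEK293 cells expressing PDE4 endogenously. Compounds tested up to 22.9 uM final; 100 uM RO 20-1724 reference.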

[13] = molecular target: Cytochrome P450 3A4 (Homo sapiens) (UniProt P08684); test: qHTS Assay for Activators of Cytochrome P450 3A4 (AID 885); also: nearly all actives have a fitted effect of over 65% in size; also: potency is read from the fitted curve at half-maximal effect
Outline: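 Luminescent readout of luciferin formed from 25 uM Luciferin-PPXE (KM level) by 20 nM CYP3A4 in 200 mM KPO4, with 60 min NADPH-driven reaction at room temperature after 10 min compound exposure. Ketoconazole (57 uM) defined 100% inhibition.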

[14] = qHTS Assay for Lipid Storage Modulators (AID 1519; calls by dose curve); conditions: Drosophila S3 cells, BODIPY lipid droplet/cell ratio, laser cytometry, cells loaded with oleic acid; for activity change, negative = inhibition: at 57.5 µM (top of the series)
Outline: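 Cells seeded at 5,000 per well were treated with compounds over a concentration series and loaded with oleic acid (400 uM, as added). Lipid droplet fluorescence (488 nm excitation, 500-530 nm channel) was read by laser-scanning cytometry and normalized to 20 uM Triacsin C.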

[15] = NFAT Signaling Pathway (AID 444; active = well fitted curve in either direction with a large enough effect, not every such curve was filed as active); conditions: Jurkat NFAT-bla M1, carbachol, beta-lactamase ratio, 5 h; at 7.69 µM (top of the series)
Outline: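 Jurkat cells carrying an NFAT-driven β-lactamase reporter and co-transfected muscarinic M1 receptor were treated with compound plus carbachol (1 uM final, an EC50 level) for 5 h at 37 °C. CCF4 loading followed for 1 h at RT; 460/530 nm ratio gave %activity.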

[16] = molecular target: Cytochrome P450 2D6 (Homo sapiens) (UniProt P10635); test: qHTS Assay for Inhibitors and Substrates of Cytochrome P450 2D6 (AID 891); also: nearly all actives have a fitted effect of over 60% in size; also: potency is read from the fitted curve at half-maximal effect
Outline: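 Luminescent read-out of luciferin formed by 5 nM human CYP2D6 demethylating 30 uM Luciferin-ME EGE (Km level) over 60 min at room temperature after NADPH regeneration addition. Data normalized to full inhibition by 1.43 uM quinidine.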

[17] = molecular target: Cytochrome P450 2C9 (Homo sapiens) (UniProt P11712); test: qHTS Assay for Inhibitors and Substrates of Cytochrome P450 2C9 (AID 883); also: % is scaled to controls: 0 for no effect and ±100 for the full control effect; nearly all actives have a fitted effect of over 60% in size
Outline: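 A luminogenic readout tracked human CYP2C9 (10nM) converting deoxyluciferin (100uM, at KM) in 25mM KPO4 during 60 min at 37C with regenerated NADPH. Values normalized to 57uM sulphaphenazole as complete inhibition.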

[18] = molecular target: Cytochrome P450 3A4 (Homo sapiens) (UniProt P08684); test: qHTS Assay for Inhibitors and Substrates of Cytochrome P450 3A4 (AID 884); also: % is scaled to controls: 0 for no effect and ±100 for the full control effect; nearly all actives have a fitted effect of over 50% in size
Outline: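 Luminescent readout of luciferin produced by CYP3A4 (20 nM) dealkylation of Luciferin-PPXE, 25 uM (its KM). NADPH-driven reaction ran 60 min at RT after 10 min compound preincubation; data scaled to 57 uM ketoconazole as 100% inhibition.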

[19] = qHTS Assay for Identification of Small Molecule Agonists for Hypoxia Response Element Signaling Pathway (AID 914; active = well fitted activation curve with a large enough effect in the signal ratio, with a control signal flat, not every such curve was filed as active; the % refers to the signal ratio; also: % of control where 0% means no effect); conditions: ME-180 (cervical carcinoma) HRE-bla reporter, beta-lactamase ratio, CoCl2, 17 h; activation: stronger effect = higher value
Outline: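 A beta-lactamase reporter under hypoxia response element control in ME-180 cells served as the system. Compound titrations plus EC50 CoCl2 ran 17 h at 37 degrees Celsius; AC50 values were fitted from %Activity.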

[20] = measured here: cell count channel max response
[21] = measured here: lipid channel max response

Lysosomal acid glucosylceramidase (Homo sapiens), sequence (P04062 whole entry, looked up): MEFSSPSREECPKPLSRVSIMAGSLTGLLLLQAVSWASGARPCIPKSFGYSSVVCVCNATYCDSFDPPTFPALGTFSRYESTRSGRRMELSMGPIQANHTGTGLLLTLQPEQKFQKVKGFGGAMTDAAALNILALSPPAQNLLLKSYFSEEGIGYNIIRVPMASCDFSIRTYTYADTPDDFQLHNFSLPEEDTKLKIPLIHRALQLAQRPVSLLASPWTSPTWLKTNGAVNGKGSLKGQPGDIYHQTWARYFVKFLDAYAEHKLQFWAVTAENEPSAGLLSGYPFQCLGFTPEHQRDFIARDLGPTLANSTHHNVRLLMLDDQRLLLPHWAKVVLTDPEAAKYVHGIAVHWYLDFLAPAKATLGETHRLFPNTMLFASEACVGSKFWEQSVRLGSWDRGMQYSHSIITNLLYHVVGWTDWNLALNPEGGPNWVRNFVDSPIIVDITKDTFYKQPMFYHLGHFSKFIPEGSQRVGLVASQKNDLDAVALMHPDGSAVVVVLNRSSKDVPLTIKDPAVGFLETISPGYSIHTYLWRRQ
3',5'-cyclic-AMP phosphodiesterase 4B (Homo sapiens), sequence (Q07343 whole entry, looked up): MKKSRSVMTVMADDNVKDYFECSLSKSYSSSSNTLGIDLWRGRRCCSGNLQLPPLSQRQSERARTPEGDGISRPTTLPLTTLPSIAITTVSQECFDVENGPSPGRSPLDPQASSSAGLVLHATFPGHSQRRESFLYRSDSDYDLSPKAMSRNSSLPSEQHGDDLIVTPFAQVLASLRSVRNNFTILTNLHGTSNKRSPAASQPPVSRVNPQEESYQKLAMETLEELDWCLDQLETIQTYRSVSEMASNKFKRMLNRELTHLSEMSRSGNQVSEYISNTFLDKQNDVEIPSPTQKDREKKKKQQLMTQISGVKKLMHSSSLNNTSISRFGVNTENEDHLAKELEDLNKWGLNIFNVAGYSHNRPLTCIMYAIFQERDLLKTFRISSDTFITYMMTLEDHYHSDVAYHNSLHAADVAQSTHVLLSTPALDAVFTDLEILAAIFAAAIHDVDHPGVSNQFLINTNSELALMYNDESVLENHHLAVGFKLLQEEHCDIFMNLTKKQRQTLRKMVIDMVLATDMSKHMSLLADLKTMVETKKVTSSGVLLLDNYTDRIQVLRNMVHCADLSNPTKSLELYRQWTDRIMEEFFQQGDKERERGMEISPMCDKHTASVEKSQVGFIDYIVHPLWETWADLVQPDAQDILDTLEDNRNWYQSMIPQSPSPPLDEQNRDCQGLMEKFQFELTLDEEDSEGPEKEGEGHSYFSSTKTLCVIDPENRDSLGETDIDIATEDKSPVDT
Cytochrome P450 1A2 (Homo sapiens), sequence (P05177 whole entry, looked up): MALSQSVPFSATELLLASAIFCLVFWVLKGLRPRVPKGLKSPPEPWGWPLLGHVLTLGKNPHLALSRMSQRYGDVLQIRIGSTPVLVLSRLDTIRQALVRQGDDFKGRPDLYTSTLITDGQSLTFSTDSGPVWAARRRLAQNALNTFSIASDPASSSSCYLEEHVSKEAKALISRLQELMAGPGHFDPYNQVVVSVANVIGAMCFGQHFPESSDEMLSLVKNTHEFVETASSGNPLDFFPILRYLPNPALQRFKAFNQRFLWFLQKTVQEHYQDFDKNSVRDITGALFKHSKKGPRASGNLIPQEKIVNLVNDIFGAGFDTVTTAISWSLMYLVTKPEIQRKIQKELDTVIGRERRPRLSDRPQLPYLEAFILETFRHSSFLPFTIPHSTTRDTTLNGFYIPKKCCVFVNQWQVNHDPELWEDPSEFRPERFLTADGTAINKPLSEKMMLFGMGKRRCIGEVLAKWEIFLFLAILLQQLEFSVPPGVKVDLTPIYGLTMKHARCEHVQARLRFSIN
Glucocorticoid receptor (Homo sapiens), sequence (P04150 whole entry, looked up, the tested form may be a part): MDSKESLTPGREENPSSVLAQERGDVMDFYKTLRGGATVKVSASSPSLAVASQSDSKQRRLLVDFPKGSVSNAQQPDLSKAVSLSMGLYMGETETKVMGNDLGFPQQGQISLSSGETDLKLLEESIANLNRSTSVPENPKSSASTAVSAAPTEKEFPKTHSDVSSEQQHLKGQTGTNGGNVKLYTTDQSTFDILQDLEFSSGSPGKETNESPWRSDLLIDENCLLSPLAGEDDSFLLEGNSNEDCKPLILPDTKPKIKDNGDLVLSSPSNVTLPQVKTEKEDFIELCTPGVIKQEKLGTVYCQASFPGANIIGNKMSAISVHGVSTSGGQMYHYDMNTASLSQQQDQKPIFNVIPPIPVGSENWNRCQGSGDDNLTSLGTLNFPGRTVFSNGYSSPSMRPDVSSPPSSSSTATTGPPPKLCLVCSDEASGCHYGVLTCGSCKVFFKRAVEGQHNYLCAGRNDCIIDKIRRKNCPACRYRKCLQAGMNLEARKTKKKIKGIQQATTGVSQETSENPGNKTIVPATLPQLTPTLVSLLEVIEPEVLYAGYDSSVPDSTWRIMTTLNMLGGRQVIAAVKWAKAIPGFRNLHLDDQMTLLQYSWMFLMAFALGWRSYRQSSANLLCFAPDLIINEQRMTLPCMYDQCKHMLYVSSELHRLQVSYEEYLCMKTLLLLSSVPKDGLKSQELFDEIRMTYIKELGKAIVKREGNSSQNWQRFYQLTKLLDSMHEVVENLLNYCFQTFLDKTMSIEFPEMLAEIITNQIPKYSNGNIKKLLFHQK
Cytochrome P450 3A4 (Homo sapiens), sequence (P08684 whole entry, looked up): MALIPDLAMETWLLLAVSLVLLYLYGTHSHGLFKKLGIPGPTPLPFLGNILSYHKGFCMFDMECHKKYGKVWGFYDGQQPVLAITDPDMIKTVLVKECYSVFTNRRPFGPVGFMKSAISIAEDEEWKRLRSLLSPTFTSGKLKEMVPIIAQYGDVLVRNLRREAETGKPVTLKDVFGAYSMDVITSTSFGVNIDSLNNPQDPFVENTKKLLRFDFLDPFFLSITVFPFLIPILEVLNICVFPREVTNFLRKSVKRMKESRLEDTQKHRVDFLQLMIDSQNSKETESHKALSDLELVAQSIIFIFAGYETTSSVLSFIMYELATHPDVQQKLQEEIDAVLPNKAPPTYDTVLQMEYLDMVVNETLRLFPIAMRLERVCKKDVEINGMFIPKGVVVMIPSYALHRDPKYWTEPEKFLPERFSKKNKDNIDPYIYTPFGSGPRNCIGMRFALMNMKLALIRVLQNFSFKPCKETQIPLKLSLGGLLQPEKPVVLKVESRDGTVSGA
Calcium and integrin-binding protein 1 (Homo sapiens), sequence (Q99828 whole entry, looked up): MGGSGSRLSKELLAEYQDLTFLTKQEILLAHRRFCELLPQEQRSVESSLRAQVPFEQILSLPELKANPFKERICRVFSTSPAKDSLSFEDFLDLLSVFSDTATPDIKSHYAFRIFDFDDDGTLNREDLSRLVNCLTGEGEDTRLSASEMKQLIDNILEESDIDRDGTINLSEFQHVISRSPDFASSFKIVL
Cytochrome P450 2D6 (Homo sapiens), sequence (P10635 whole entry, looked up): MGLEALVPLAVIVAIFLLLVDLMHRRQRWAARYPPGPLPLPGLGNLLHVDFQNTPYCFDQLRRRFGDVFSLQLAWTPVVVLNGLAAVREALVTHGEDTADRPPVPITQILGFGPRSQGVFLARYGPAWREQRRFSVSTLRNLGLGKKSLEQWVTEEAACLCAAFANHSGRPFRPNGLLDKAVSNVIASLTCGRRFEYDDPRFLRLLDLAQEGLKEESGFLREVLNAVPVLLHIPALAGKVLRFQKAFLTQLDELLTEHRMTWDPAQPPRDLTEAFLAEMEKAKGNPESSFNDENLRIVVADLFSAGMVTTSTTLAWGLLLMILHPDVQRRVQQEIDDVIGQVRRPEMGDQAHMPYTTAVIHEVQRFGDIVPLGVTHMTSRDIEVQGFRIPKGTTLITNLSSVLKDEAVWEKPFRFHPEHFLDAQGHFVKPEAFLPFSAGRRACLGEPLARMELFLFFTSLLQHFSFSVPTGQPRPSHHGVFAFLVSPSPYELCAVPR
Cytochrome P450 2C9 (Homo sapiens), sequence (P11712 whole entry, looked up): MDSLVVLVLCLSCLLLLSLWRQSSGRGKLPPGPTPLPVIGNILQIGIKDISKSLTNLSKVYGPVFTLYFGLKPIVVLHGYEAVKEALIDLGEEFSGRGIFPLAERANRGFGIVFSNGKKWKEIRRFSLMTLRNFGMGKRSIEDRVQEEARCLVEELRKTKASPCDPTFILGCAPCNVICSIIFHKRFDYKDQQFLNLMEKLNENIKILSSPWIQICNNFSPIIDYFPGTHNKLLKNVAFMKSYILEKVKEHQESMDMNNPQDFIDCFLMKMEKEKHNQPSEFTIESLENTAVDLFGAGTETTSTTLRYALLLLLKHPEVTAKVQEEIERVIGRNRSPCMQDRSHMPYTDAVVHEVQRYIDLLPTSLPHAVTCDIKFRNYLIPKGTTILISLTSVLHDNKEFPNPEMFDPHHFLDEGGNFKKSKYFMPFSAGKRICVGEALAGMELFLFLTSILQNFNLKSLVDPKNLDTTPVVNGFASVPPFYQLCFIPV

CN1CCC2=C[C@@H](O)[C@@H]3OC(=O)c4cc5c(cc4C3C21)OCO5 (stereo partly specified)
inactive: outcome [1]

O=C(O)[C@@H]1CSC(c2cccnc2)N1 (stereo partly specified)
inactive: Potency [2] | max response [3] 25.6%

CCOc1ccc(CCNC(=O)c2cc3cnccc3n2Cc2cccc(C)c2)cc1OCC
inactive: outcome [4]

O=C(CN1CCCCC1c1cccnc1)c1ccccc1 (stereo unspecified)
inactive: outcome [1]

c1cnc(N2CCC3(CCNCC3)CC2)nc1
23.4%: max response [14, 21]
13.8%: max response [14, 20]
inactive: Potency [5] > 20 µM | Potency [6] > 11.4 µM | outcome [7] | Potency [8] | outcome [9] | Potency [10] > 46 µM | outcome [11] | Potency [12] | Potency [13] | activity change, negative = inhibition [14] 5.39% | Potency [2] | max response [3] 1.49%

CCOC(=O)C1CCN(C(=O)C2(NC(=O)Nc3ccccc3Cl)CCCC2)CC1
inactive: outcome [4]

CCOc1ccc(CCNC(=O)c2cc3ccccc3n2Cc2cccc(C)c2)cc1OCC
inactive: outcome [4]

COc1cccc(CNc2ccc(S(=O)(=O)Nc3nccs3)cc2)c1OC
inactive: outcome [4]

CC(=O)Nc1ncc(S(=O)(=O)N2CCOCC2)s1
inactive: outcome [4]

COc1ccc(/C=C/C(=O)N2CC3C[C@@H](C2)Cn2c3cccc2=O)cc1OC
inactive: outcome [1]

CC[C@]12CCCN3CCC4(c5ccccc5NC4C(C(=O)O)C1)C32 (stereo partly specified)
inactive: outcome [1]

Cn1cc(Br)c(C2N=C(Nc3nc4ccccc4o3)NC3=C2C(=O)CCC3)n1 (stereo unspecified)
inactive: outcome [4]

Cc1cc(-c2nnc3n2CCCCC3)c(C)n1-c1cccnc1
inactive: outcome [4]

CC(=O)O[C@@H]1C[C@@]2(C)C(c3ccoc3)C[C@H]3O[C@]32[C@]2(C)C(=O)C(O)=C3C(C)(C)C(=O)C=C[C@]3(C)C12 (stereo partly specified)
inactive: outcome [1]

C[C@]12CC[C@@H](O)C[C@H]1CC[C@@H]1[C@H]2CC[C@]2(C)C(=O)CC[C@@H]12
inactive: outcome [1]

O=C(Oc1ccccc1)N1CCC2(CC1)CN(C(c1ccccc1)c1ccccc1)C2
inactive: Potency [5] > 20 µM | outcome [7] | Potency [8] | activity change, negative = inhibition [15] -29.6% | Potency [10] > 46 µM | outcome [11] | Potency [12] | activity change, negative = inhibition [14] -5.67% | outcome [1]
-3.18%: max response [14, 20]
-5.43%: max response [14, 21]
active: Potency [13] 6.31 µM | Potency [16] 7.94 µM

CN1CCCC2(CCN(C(=O)c3csnn3)CC2)C1
-8.1%: max response [14, 20]
inactive: Potency [5] > 20 µM | Potency [6] > 11.4 µM | outcome [7] | activity change, negative = inhibition [15] -27.8% | Potency [10] > 46 µM | outcome [11] | Potency [12] | activity change, negative = inhibition [14] -1.92% | outcome [1]
-6.49%: max response [14, 21]

CC(C)NC(=O)N1CC[C@@]2(CCCNC2)C1
18.1%: max response [14, 21]
inactive: Potency [5] > 20 µM | Potency [6] > 11.4 µM | outcome [7] | Potency [8] | Potency [10] > 46 µM | outcome [11] | Potency [12] | Potency [17] | Potency [18] | Potency [16] | activity change, negative = inhibition [14] 0.953% | outcome [1]
13.7%: max response [14, 20]

CS(=O)(=O)N1CCC2(CC1)CN(Cc1ccncc1)C2
inactive: Potency [5] > 20 µM | Potency [6] > 11.4 µM | outcome [7] | Potency [8] | activity change, negative = inhibition [15] 6.37% | outcome [9] | Potency [10] > 46 µM | outcome [11] | Potency [12] | Potency [13] | activity change, negative = inhibition [14] 4.09% | outcome [1]
27.2%: max response [14, 21]
21.7%: max response [14, 20]

c1ccc(CN2CCC3(CCNCC3)CC2)cc1
inactive: Potency [5] > 20 µM | Potency [6] > 11.4 µM | outcome [7] | Potency [8] | Potency [10] > 46 µM | outcome [11] | Potency [12] | activity change, negative = inhibition [14] 1.99% | outcome [1]
22.2%: max response [14, 20]
27.4%: max response [14, 21]

c1csc(CN2CC[C@@]3(CCCNC3)C2)n1
-1.59%: max response [14, 20]
1.97%: max response [14, 21]
inactive: Potency [5] > 20 µM | Potency [6] > 11.4 µM | outcome [7] | activity change, negative = inhibition [15] -10% | Potency [10] > 46 µM | outcome [11] | Potency [12] | activation [19] 9.27% | activity change, negative = inhibition [14] 0.956% | outcome [1]

c1ccc(N2CC[C@@]3(CCCNC3)C2)nc1
12.4%: max response [14, 20]
16.2%: max response [14, 21]
inactive: Potency [5] > 20 µM | Potency [6] > 11.4 µM | outcome [7] | Potency [8] | outcome [9] | Potency [10] > 46 µM | outcome [11] | Potency [12] | Potency [13] | activity change, negative = inhibition [14] 2.13% | outcome [1]

CN1CC[C@@]2(CCCN(C(=O)c3ccncc3)C2)C1
inactive: Potency [5] > 20 µM | outcome [7] | Potency [8] | Potency [10] > 46 µM | outcome [11] | Potency [12] | Potency [13] | activity change, negative = inhibition [14] 0.0036% | outcome [1]
8.97%: max response [14, 21]
5.11%: max response [14, 20]

O=C(c1csnn1)N1CCC2(CC1)CN(Cc1ccncc1)C2
inactive: Potency [5] > 20 µM | Potency [6] > 11.4 µM | outcome [7] | outcome [9] | Potency [10] > 46 µM | outcome [11] | Potency [12] | Potency [13] | activity change, negative = inhibition [14] 4.72% | outcome [1]
6.9%: max response [14, 20]
14.2%: max response [14, 21]

CC(C)CN1CC[C@@]2(CCCN(C(=O)c3ccncc3)C2)C1
-1.41%: max response [14, 20]
inactive: Potency [5] > 20 µM | outcome [7] | activity change, negative = inhibition [15] -22.2% | outcome [9] | Potency [10] > 46 µM | outcome [11] | Potency [12] | activity change, negative = inhibition [14] 2.73% | outcome [1]
4.49%: max response [14, 21]

Source: PubChem BioAssay (NCATS)
